Screens as filed in PubChem BioAssay.
Hits are enriched below; roughly 9% of the tested compounds scored in any of these assays.
JMJD2A Tudor – blocks the human JMJD2A Tudor domain. 4.4% of 390,000 active. Potency, µM (highest dose often 114 µM), most hits filed as inhibitors. AID 504339. AlphaScreen JMJD2A-Tudor / H3K4me3 peptide binding; also: nearly all actives have a fitted effect of over 50% in size
PLK1 PBD block – PLK1 (human) polo-box domain binding inhibition; P53350; Plk1 PBD binding of FITC phosphopeptide, fluorescence polarization; Potency, µM, most hits filed as inhibitors; 2.8% of 360,000 active; AID 720504; also: series mostly up to about 57 µM; nearly all actives have a fitted effect of over 65% in size
ALOX12 inh – ALOX12 (human) lipoxygenase inhibition. P18054. purified 12hLO, xylenol orange hydroperoxide absorbance. Potency, µM (titrated, usually from 108 µM), hits mostly inhibitors. AID 1671190. 1.1% of 580,000 active
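Purified human 12hLO (150 nM final) in 25 mM Hepes, 0.01% Triton X-100, pH 7.0 was preincubated 15 min at room temperature with compound. Then 40 uM arachidonic acid was added, 30 min. Hydroperoxide was read by Fe-XO absorbance ratio 573/405 nm.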
BAZ2B inh – inhibitors of human BAZ2B bromodomain | Q9UIF8 | 4.4% of 360,000 active | AID 504333 | AlphaScreen BAZ2B-H3K14Ac peptide displacement | Potency, µM (highest dose often 114 µM), usual class: inhibitors; also: nearly all actives have a fitted effect of over 60% in size
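Compounds, titrated to a top concentration of 110 uM, were incubated 30 min at room temperature with preformed BAZ2B/acetyl-K14 H3 peptide complex (50 nM each). Proximity signal was measured by AlphaScreen after 20 min with beads.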
HP1b binding inh – inhibitors of HP1-beta chromodomain binding to methylated histone tails; P83916; 0.56% of 390,000 active; AlphaScreen HP1-beta / biotin-H3K9me3 peptide binding; Potency, µM (doses to about 114 µM), actives largely listed as inhibitors; also: nearly all actives have a fitted effect of over 70% in size
Target sequence (P83916 whole entry, looked up): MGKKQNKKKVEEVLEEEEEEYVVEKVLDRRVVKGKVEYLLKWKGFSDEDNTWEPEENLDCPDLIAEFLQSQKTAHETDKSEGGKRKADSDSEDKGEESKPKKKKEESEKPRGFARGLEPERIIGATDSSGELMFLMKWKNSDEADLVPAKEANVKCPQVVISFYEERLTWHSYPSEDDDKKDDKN
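Compound inhibition of the preformed complex between 50 nM HP1-beta and 50 nM biotinylated H3K9me3 peptide was read by AlphaScreen. Buffer was PBS pH 7.4 with 0.01% Tween-20. Incubations ran 30 min at room temperature, with 10 ug/mL donor/acceptor beads.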
G9a block – inhibitors of human histone lysine methyltransferase G9a. 8.8% of 350,000 active. Potency, µM (doses to about 102 µM), most hits filed as inhibitors. Q96KQ7. G9a H3K9 monomethylation, AlphaScreen, 2 h; also: nearly all actives have a fitted effect of over 75% in size
Target sequence (Q96KQ7 913-1193 limits assumed): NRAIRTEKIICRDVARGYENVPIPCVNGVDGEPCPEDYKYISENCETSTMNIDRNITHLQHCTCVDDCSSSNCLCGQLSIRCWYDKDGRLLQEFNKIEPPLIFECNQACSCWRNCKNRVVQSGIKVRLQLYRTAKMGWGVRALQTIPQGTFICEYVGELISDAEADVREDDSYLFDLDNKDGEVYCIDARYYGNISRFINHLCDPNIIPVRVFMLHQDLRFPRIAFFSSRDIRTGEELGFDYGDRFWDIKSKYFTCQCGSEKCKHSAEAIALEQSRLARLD
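Signal arises when biotinylated H3K9 peptide, once monomethylated, bridges streptavidin donor and antibody-captured acceptor beads. Enzyme at 20 nM was preincubated 15 min with test compounds; peptide 500 nM and SAM 20 uM then reacted for 2 h.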
Numbers stand for hits; - = inactive; ? = inconclusive; . = no result shown; ! = repeats disagree; [ ] = remark or other dose. Calls follow the shape of the dose curve; as a rule, active = well fitted curve in the direction sought with a large enough effect; inconclusive = small, poorly fitted or top-dose-only effect, or another doubt; inactive = no such curve, though single readings can be large; an effect the other way counts as inactive or inconclusive.

SMILES	JMJD2A Tudor	PLK1 PBD block	ALOX12 inh	BAZ2B inh	HP1b binding inh	G9a block
Cc1ccccc1-n1cc[nH]c1=S	10µM	?	?	-	-	12.6µM
CCN(Cc1ccccc1)C(=O)C1CCN(S(=O)(=O)c2ccc3c(c2)OCCO3)CC1	-	-	-	-	-	-
Cc1ccc2sc(N(CCCN(C)C)C(=O)c3ccc(S(=O)(=O)N(C)Cc4ccccc4)cc3)nc2c1C	?	-	28µM	-	?	10µM
CCN1C(=O)CCN(C(=O)c2ccc(C)nc2)CC12CCOCC2	.	.	-	.	.	.
N#Cc1c(NC(=O)c2cccc(S(=O)(=O)Nc3ccc(C(=O)O)cc3)c2)sc2c1CCCC2	-	?	?	56.2µM	-	50.1µM
c1ccc(CNc2nc3ccccc3n3cnnc23)nc1	-	-	-	-	-	45µM
CCOC(=O)c1c(OCC)[nH]c2c1cc(O)c1ccccc12	50µM	?	?	50µM	?	?
COCCCNC(=S)N/N=C/c1ccc2c(c1)OCO2	-	-	?	-	-	-
CCOc1ccccc1NC(=O)C(NCCN(C)C)c1ccccc1 (stereo unspecified)	22µM	-	-	50µM	-	10µM
Cc1ccc(-c2ccnc3c(Cl)c(C)nn23)cc1	-	-	-	-	-	?
COC(=O)c1ccc2nc3c(cc2c1)[C@@H]1CCN2C(=O)CCC[C@H](C3)[C@H]12	-	-	-	.	-	.
Cn1cnnc1SC/C(O)=C(\C#N)c1nc2ccccc2[nH]1	25µM	?	-	50µM	-	?
O=C(c1ccc(Br)cc1)N1CCN(c2ncccn2)CC1	-	-	?	.	-	.
COCCN1CSC(=S)N(Cc2ccco2)C1	?	17µM	-	-	-	45µM
CN1CCN(C(CNS(=O)(=O)c2ccc(Br)cc2)c2ccc3c(c2)OCO3)CC1 (stereo unspecified)	-	-	?	-	-	79µM
O=C(NCCc1ccccc1)c1nc2nc(-c3cccs3)cc(C(F)(F)F)n2n1	?	-	-	50µM	-	-
CC(C)(C)c1ccc(OCC(=O)NCCN2CCCC2)cc1	-	-	-	-	-	-[12.7 µM]
CSc1ccc(CNC(=O)C2CCC(=O)N(CC3CCCCC3)C2)cc1 (stereo unspecified)	.	-	-	.	.	.
CC(=O)Nc1ccc(NC(=O)CSc2ccc(-c3ccco3)nn2)cc1	?	-	-	?	-	28.2µM
Cc1[nH]c2c(C)cccc2c1CCNC(=O)C1CCCCC1C(=O)OCC(F)(F)F (stereo unspecified)	-	-	-	?	-	-
COc1ccc(-n2ncc3c(N4CCN(c5cccc(C)c5)C(C)C4)ncnc32)cc1 (stereo unspecified)	-	.	-	-	-	-
Cc1ccc(-c2cc(C(=O)NCc3ccco3)c3ccccc3n2)s1	-	-	25µM!	?	-	50µM
Cc1cccc(C)c1Nc1c(-c2ccccc2F)nc2cccc(C)n12	50µM	.	-	?	?	18µM
CN(CC(=O)Nc1ccc(Cl)c(Cl)c1)CC(=O)N1CCCCCC1	.	-	-	.	.	.
CC(C)(Cc1cc(CC(C)(C)C(=O)O)cc(C(C)(C)C)c1)C(=O)O	-	-	-	-	-	-
SMILES	JMJD2A Tudor	PLK1 PBD block	ALOX12 inh	BAZ2B inh	HP1b binding inh	G9a block
CCOC(=O)C1CCCCN1Cc1cccc(OCc2ccccc2)c1 (stereo unspecified)	10µM	-	-	?	?	.
COc1ccccc1NC(=O)N(Cc1ccco1)Cc1cc2ccc(C)c(C)c2[nH]c1=O	?	-	-	.	-	?
CCCCCCCCS(=O)C1CCS(=O)(=O)C1 (stereo unspecified)	-	?	?	-	-	40µM
Cc1ccc(-c2noc(C3CCCN(C(=O)c4c(F)cccc4F)C3)n2)cc1 (stereo unspecified)	-	-	-	-	-	-
CC(C)(C)c1ccc(C(=O)/C(C#N)=C/c2cccs2)cc1	?	7.5µM	?	50µM	?	?
CCOC(=O)C1(C)/C(=N/Nc2ccc(Cl)cc2)C(=O)C(=O)N1c1ccccc1 (stereo unspecified)	16µM	?	?	56µM	?	?
COc1ccc(C(C)=O)cc1COC(=O)CNC(=O)c1ccc(F)cc1	-	-	-	-	-	-
COc1ccc(NC(=O)c2c(OC)cccc2OC)c(OC)c1	56µM	-	-	50µM	?	?
Cc1cc(=O)oc2c(C)c(OCc3nn[nH]n3)ccc12	.	.	-	.	.	.
